Experimental data published in the supplement of paper PMC6124720.
A number with no mark means an inactive call.

System: Pseudogymnoascus destructans 20631-21
Assay: growth activity index (DuctApe, 0 = no growth, 9 = maximal growth) (index 0-9); higher = more fungal growth (less inhibition), active = 0 or less; extreme values may be limits of the assay
Settings: temperature: 13 °C, YPD
[1] = concentration level (1-4, increasing; Biolog proprietary): 1
[2] = concentration level (1-4, increasing; Biolog proprietary): 2
[3] = concentration level (1-4, increasing; Biolog proprietary): 3
[4] = concentration level (1-4, increasing; Biolog proprietary): 4
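Also: biolog Phenotype Microarray plates PM21–25, OD595 followed daily over 11 days, growth curves converted to index, mean of two independent experiments.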

Q: With `O=[Se](=O)([O-])[O-].[Na+].[Na+]` [Sodium Selenate] (Biolog plate: PM23) as the compound, how does the growth activity index [1] read?
A: 5

Q: What about the growth activity index [2] of the same compound?
A: 4

Q: What about the growth activity index [3] of the same compound?
A: 2.67

Q: And the growth activity index [4]?
A: 3

Q: Which growth activity index [1] does the source give for `CNC1CC(N)C(O)C(OC2OC(CO)C(O)C3OC4(OC(C(N)CO)C(O)C(O)C4O)OC23)C1O` (configuration not stated) [Hygromycin B] (Biolog plate: PM25) here?
A: 2.67

Q: What about the growth activity index [2] of the same compound?
A: 2

Q: What about the growth activity index [3] of the same compound?
A: 1

Q: And the growth activity index [4]?
A: 0 (active)

Q: What does the source list for `CC1C=CC=CCCC=CC=CC=CC=CC(OC2OC(C)C(O)C(N)C2O)CC2OC(O)(CC(O)C(O)CCC(O)CC(O)CC(O)CC(=O)OC(C)C(C)C1O)CC(O)C2C(=O)O` (configuration not stated) [Nystatin] (Biolog plate: PM21)?
A: growth activity index [1]: 1.75; growth activity index [2]: 0 (active); growth activity index [3]: 0 (active); growth activity index [4]: 0 (active)
